# From the supplement of paper PMC10849652
# The full data set covers some 8,800 targets. This sample favours those with a hit. About 0.5% of all pairs of compound and target were hits. Values without a mark were called inactive.
# How the values were obtained:
# Experiment in all cases: log2 fold change, soluble protein after heating vs DMSO (PISA); higher = thermal stabilisation; K562 lysate, 10 uM; active = over 0.2 and 3.5 SD of the protein, either way, in both replicates (recomputed)
# alvocidib = compound: CN1CC[C@H](c2c(O)cc(O)c3c(=O)cc(-c4ccccc4Cl)oc23)[C@H](O)C1 [alvocidib]
# Method in brief: (§1)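 The values are log-two fold changes in thermal stability compared with solvent controls and come from duplicates. They were obtained by TMTpro 16plex LC-MS/MS, with channel sums equalised, on the supernatant after 21,000xg for 90 min. That supernatant came from crude K562 extract at 1 mg/mL protein treated with 10 μM compound for 30 min, heated for 3 min across 48°C-58°C, pooled and brought to 0.5% NP-40 at 4°C.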
# Tubastatin A = compound: CN1CCc2c(c3ccccc3n2Cc2ccc(C(=O)NO)cc2)C1 [Tubastatin A]
# Method in brief: as §1
# defactinib = compound: CNC(=O)c1ccc(Nc2ncc(C(F)(F)F)c(NCc3nccnc3N(C)S(C)(=O)=O)n2)cc1 [defactinib]
# Method in brief: as §1
# crizotinib = compound: C[C@@H](Oc1cc(-c2cnn(C3CCNCC3)c2)cnc1N)c1c(Cl)ccc(F)c1Cl [crizotinib]
# Method in brief: as §1
# [1] = compound: C[C@H](C1=CC=C(C=C1)C(=O)NC2=C3C=CNC3=NC=C2)N
# Method in brief: as §1
# gandotinib = compound: Cc1cc(Nc2cc(CN3CCOCC3)c3nc(C)c(Cc4ccc(Cl)cc4F)n3n2)n[nH]1 [gandotinib]
# Method in brief: as §1
# doramapimod = compound: Cc1ccc(-n2nc(C(C)(C)C)cc2NC(=O)Nc2ccc(OCCN3CCOCC3)c3ccccc23)cc1 [doramapimod]
# Method in brief: as §1
# [2] = compound: Cc1cccc(CC(=O)N2CCc3c2ccc(-c2cn(C)c4ncnc(N)c24)c3F)n1
# Method in brief: as §1
# [3] = compound: CNc1nc(-c2ccc3c(N)n[nH]c3c2)cc(N2C[C@@H](C(=O)NC3CCCCC3)CC[C@H]2C)n1
# Method in brief: as §1
# encorafenib = compound: COC(=O)N[C@@H](C)CNc1nccc(-c2cn(C(C)C)nc2-c2cc(Cl)cc(NS(C)(=O)=O)c2F)n1 [encorafenib]
# Method in brief: as §1
# [4] = compound: COC(=O)[C@H](CCSC)NC(=O)C1=C(C=C(C=C1)NC[C@H](CS)N)C2=CC=CC=C2
# Method in brief: as §1
# alisertib = compound: COc1cc(Nc2ncc3c(n2)-c2ccc(Cl)cc2C(c2c(F)cccc2OC)=NC3)ccc1C(=O)O [alisertib]
# Method in brief: as §1
# [5] = compound: COc1cc2nc(-c3cc(F)ccc3O)nc(N[C@@H]3CNC[C@H]3C(C)(C)O)c2cc1OC
# Method in brief: as §1
# gefitinib = compound: COc1cc2ncnc(Nc3ccc(F)c(Cl)c3)c2cc1OCCCN1CCOCC1 [gefitinib]
# Method in brief: as §1
# lapatinib = compound: CS(=O)(=O)CCNCc1ccc(-c2ccc3ncnc(Nc4ccc(OCc5cccc(F)c5)c(Cl)c4)c3c2)o1 [lapatinib]
# Method in brief: as §1
# pictilisib = compound: CS(=O)(=O)N1CCN(Cc2cc3nc(-c4cccc5[nH]ncc45)nc(N4CCOCC4)c3s2)CC1 [pictilisib]
# Method in brief: as §1
# duvelisib = compound: C[C@H](Nc1ncnc2nc[nH]c12)c1cc2cccc(Cl)c2c(=O)n1-c1ccccc1 [duvelisib]
# Method in brief: as §1
# tozasertib = compound: Cc1cc(Nc2cc(N3CCN(C)CC3)nc(Sc3ccc(NC(=O)C4CC4)cc3)n2)n[nH]1 [tozasertib]
# Method in brief: as §1
# bafetinib = compound: Cc1ccc(NC(=O)c2ccc(CN3CC[C@H](N(C)C)C3)c(C(F)(F)F)c2)cc1Nc1nccc(-c2cncnc2)n1 [bafetinib]
# Method in brief: as §1
# [6] = compound: CNC(=O)C1=CC=CC=C1NC2=NC(=NC=C2Cl)NC3=C(C=C(C=C3)N4CCOCC4)OC
# Method in brief: as §1
# UniProt Q8WXC6, sequence (Q8WXC6 whole entry, looked up): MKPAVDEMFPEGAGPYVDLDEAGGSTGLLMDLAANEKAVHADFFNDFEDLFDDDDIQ
# UniProt P48729, sequence (P48729 whole entry, looked up): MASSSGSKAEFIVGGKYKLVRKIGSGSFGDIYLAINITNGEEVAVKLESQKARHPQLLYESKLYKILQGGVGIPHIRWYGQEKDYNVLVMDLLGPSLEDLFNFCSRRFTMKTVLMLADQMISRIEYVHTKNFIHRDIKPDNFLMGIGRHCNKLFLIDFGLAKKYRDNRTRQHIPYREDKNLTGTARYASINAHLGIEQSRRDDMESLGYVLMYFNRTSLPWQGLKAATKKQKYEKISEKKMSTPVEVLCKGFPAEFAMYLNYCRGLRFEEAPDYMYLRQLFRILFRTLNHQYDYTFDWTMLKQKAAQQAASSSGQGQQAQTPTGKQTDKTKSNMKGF
# UniProt P48730, sequence (P48730 whole entry, looked up): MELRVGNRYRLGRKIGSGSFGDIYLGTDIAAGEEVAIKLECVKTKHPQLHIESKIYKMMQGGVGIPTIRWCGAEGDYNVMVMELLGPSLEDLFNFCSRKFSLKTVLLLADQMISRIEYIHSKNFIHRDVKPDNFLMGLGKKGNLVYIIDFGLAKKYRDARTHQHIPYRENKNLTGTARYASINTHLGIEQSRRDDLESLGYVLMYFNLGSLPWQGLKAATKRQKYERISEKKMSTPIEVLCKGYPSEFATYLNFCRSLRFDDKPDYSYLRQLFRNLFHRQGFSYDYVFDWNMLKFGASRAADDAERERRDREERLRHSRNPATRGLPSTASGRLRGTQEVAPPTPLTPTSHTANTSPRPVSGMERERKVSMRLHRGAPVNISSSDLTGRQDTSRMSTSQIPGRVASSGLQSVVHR
# UniProt Q9BW66, sequence (Q9BW66 whole entry, looked up): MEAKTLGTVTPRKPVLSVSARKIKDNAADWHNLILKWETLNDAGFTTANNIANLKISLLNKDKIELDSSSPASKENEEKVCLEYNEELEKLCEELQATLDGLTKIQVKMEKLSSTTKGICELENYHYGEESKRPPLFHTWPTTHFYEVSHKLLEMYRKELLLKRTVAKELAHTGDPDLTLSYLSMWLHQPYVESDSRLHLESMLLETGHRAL
# UniProt Q9Y6M4, sequence (Q9Y6M4 whole entry, looked up): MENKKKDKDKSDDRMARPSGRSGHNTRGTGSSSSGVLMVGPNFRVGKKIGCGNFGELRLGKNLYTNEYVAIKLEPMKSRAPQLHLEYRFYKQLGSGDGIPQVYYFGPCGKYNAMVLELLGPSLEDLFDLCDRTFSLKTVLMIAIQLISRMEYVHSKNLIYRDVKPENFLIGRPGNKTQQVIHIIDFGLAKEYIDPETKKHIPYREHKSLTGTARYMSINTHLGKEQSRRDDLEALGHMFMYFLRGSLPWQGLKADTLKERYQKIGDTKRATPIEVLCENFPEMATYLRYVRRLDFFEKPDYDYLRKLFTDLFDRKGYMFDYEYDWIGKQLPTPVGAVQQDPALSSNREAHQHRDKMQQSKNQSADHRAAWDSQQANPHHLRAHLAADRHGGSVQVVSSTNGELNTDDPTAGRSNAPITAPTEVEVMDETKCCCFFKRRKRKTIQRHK
target,measurement,setting,value
"CLIP1, A0A3B3ITA2",log2 fold change,alvocidib,-0.036
same,log2 fold change,Tubastatin A,0.152
same,log2 fold change,defactinib,-0.077
same,log2 fold change,crizotinib,-0.033
same,log2 fold change,[1],-0.222
same,log2 fold change,gandotinib,0.55
same,log2 fold change,doramapimod,-0.138
same,log2 fold change,[2],0.269
CSNK1D (UniProt P48730),log2 fold change,alvocidib,0.244
same,log2 fold change,Tubastatin A,-0.085
same,log2 fold change,defactinib,0.103
same,log2 fold change,[3],-0.091
same,log2 fold change,encorafenib,0.041
same,log2 fold change,[4],0.013
same,log2 fold change,alisertib,0
same,log2 fold change,[5],-0.131
same,log2 fold change,gefitinib,-0.023
same,log2 fold change,lapatinib,-0.098
same,log2 fold change,pictilisib,0.066
same,log2 fold change,crizotinib,0.052
same,log2 fold change,[1],-0.153
same,log2 fold change,duvelisib,0.007
same,log2 fold change,gandotinib,0.059
same,log2 fold change,tozasertib,0.008
same,log2 fold change,doramapimod,-0.011
same,log2 fold change,bafetinib,-0.01
same,log2 fold change,[2],-0.177
CSNK1A1 (UniProt P48729),log2 fold change,alvocidib,0.007
same,log2 fold change,Tubastatin A,-0.105
same,log2 fold change,defactinib,0.077
same,log2 fold change,[3],0.019
same,log2 fold change,encorafenib,0.081
same,log2 fold change,[4],-0.005
same,log2 fold change,[5],0.049
same,log2 fold change,gefitinib,-0.005
same,log2 fold change,lapatinib,-0.099
same,log2 fold change,pictilisib,0.084
same,log2 fold change,crizotinib,-0.049
same,log2 fold change,[1],0.084
same,log2 fold change,duvelisib,-0.034
same,log2 fold change,gandotinib,-0.077
same,log2 fold change,tozasertib,-0.068
same,log2 fold change,doramapimod,0.027
same,log2 fold change,bafetinib,0
same,log2 fold change,[2],-0.01
CSNK1G3 isoform 4 (UniProt Q9Y6M4),log2 fold change,[5],0.53
same,log2 fold change,lapatinib,-0.035
DAZAP1 (UniProt K7EQ02),log2 fold change,alisertib,0.071
same,log2 fold change,gefitinib,-0.084
CINP isoform 3 (UniProt Q9BW66),log2 fold change,alvocidib,-0.056
same,log2 fold change,Tubastatin A,-0.107
same,log2 fold change,defactinib,-0.056
same,log2 fold change,[3],0.028
same,log2 fold change,encorafenib,0.003
same,log2 fold change,[4],0.062
same,log2 fold change,alisertib,0
same,log2 fold change,[5],0.064
same,log2 fold change,gefitinib,-0.24
same,log2 fold change,lapatinib,-0.059
same,log2 fold change,pictilisib,0.011
same,log2 fold change,crizotinib,-0.028
same,log2 fold change,[1],-0.325 (active)
same,log2 fold change,duvelisib,0.062
same,log2 fold change,gandotinib,0.018
same,log2 fold change,tozasertib,0.056
same,log2 fold change,doramapimod,0.036
same,log2 fold change,bafetinib,-0.059
same,log2 fold change,[2],0.208
COPS9 (UniProt Q8WXC6),log2 fold change,Tubastatin A,-0.272
same,log2 fold change,[6],0.087
same,log2 fold change,[5],0.163
same,log2 fold change,lapatinib,0.148
CIC (UniProt I3L1Q4),log2 fold change,pictilisib,0.065
same,log2 fold change,bafetinib,0.021
